According to PubChem BioAssay (NCI):
Compounds without any hit were thinned out: in the full panel of roughly 83,000, 20% have a hit.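 Percent growth is the endpoint: 0 to 100 indicates growth inhibition (40 means 60% inhibition), 0 means no net growth, and negative values indicate cell death.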 Unmarked numbers belong to inactive results. Calls of active or inactive are those of the source. The calls were made as follows: active = growth percent below 10; inactive = the rest.

Each molecule was assayed on HL-60(TB) leukemia (assay: NCI-60 one-dose screen, 48 h (100 = growth as untreated, 0 = no growth, -100 = all killed)). Details: 10 µM unless noted.
Molecule `CC1=C(C(=O)OCc2ccccc2)C(c2c(O)cc(O)cc2O)n2c(nc3ccccc32)N1` (configuration not stated) has a growth of 27.2%.
`Nc1cc(-c2c[nH]c3ccc(F)cc23)nc2cc(-c3c[nH]c4ccccc34)nn12` was tested, and the growth was -0.0986% (active).
`COc1cc(CNC(=O)C[C@H](C)CCC=C(C)C)ccc1OCc1cn(-c2ccccc2Cl)nn1` showed a growth of 41.1%.
`O=C(NO)c1ccc(CNc2nc(-c3ccccc3)c3ccccc3n2)cc1` was tested, and the growth was -4.14% (active).
Molecule `Cc1nc2sccn2c1-c1nnc(SCc2ccccc2)o1` has a growth of 89.9%.
In the case of `COc1ccc(CN2[C@@H](C(=O)NCc3ccc(C(=O)NO)cc3)Cc3c([nH]c4ccccc34)[C@@H]2C2CC2)cc1`, the growth is reported as -8.06% (active).
`CC(C)Sc1nc(NCCc2c[nH]c3ccccc23)c(C#N)c(-c2ccccc2)n1` gave a growth of 19.3%.
